The results in this text go back to ChEMBL document CHEMBL1157539, “Thousands of chemical starting points for antimalarial lead identification” (Nature, 2010).

The test concerns Plasmodium falciparum. Nature of the test: GSK_TCMDC: Inhibition of Plasmodium falciparum Dd2 in whole red blood cells, using parasite LDH activity as an index of growth. Test compounds present at 2uM. The test is classed as functional.
In general, Inhibition refers to the drop in the measured response relative to a control, in per cent. High values mean a response far below the control, low ones a response near the control. Regarding `Cc1cc(NC(=O)c2ccc(S(=O)(=O)N(Cc3ccccc3)C(C)C)cc2)no1`, the Inhibition is 67%.

Regarding `CCCCCCn1c(Sc2ccc(C#N)c([N+](=O)[O-])c2)nnc1-c1ccc(Cl)cc1`, the Inhibition is reported as 48%.

Take `N=C1NC(c2ccccc2)(c2ccccc2)C(=O)N1CC=Cc1ccccc1.O=C(O)C(F)(F)F`: the Inhibition turned out to be 70%.

On to `CCc1c[nH]c2c(N3CCCS3(=O)=O)cc(C(=O)N[C@@H](Cc3ccccc3)[C@H](O)CNC(C)(C)CCCC(C)C)cc12`, for which the Inhibition turned out to be 98%.

The compound `O=C(NCCc1ccccc1)N(Cc1cccc(-c2ccc(CNC3CCCC3)cc2)c1)C1CCN(Cc2ccccc2)CC1.O=C(O)C(F)(F)F` registered an Inhibition of 84%.

In turn, `O=C(NCc1ccccc1)Nc1ccc(-c2cccc(-c3nc4cc(C(F)(F)F)ccc4[nH]3)c2)cc1` returned an Inhibition of 23%.

Compound `O=C(Nc1cccc(-c2cccc(-c3nc4cc(C(F)(F)F)ccc4[nH]3)c2)c1)c1cccnc1Cl` displayed an Inhibition of 58%.

Consider `CCCC(CNCc1cccc(SC(F)(F)F)c1)CNc1cc(=O)c2ccccc2[nH]1` (stereo not given), for which the Inhibition came out at 87%.

As to `Cc1cnc(NCC2CCCCC2)nc1N[C@@H](CC(C)C)C(=O)Nc1ccccc1.O=C(O)C(F)(F)F`, the Inhibition worked out at 55%.

Take `COc1ccc(-c2ccc(NC(=O)c3ccc(C#N)cc3)cc2)cc1CN1CCC(O)CC1.O=C(O)C(F)(F)F`: the Inhibition worked out at 28%.

On to `Cc1cc(N)c2cc(NC(=O)/C=C/c3ccccc3Cl)ccc2n1`, for which the Inhibition was found to be 98%.

The compound `CCN(CC)CCN(Cc1ccc(-c2ccc(C(F)(F)F)cc2)cc1)C(=O)Cn1c(CCc2c(F)cccc2F)nc(=O)c2ccccc21.O=C(O)C(O)C(O)C(=O)O` returned an Inhibition of 61%.

The compound `CC(C)(CNCc1cc(Cl)cc(Cl)c1)c1nc(-c2ccnc(N)n2)c(-c2ccc(Cl)c(O)c2)[nH]1.Cl` gave an Inhibition of 2%.

`Cc1ccccc1C1CCN(C2CCC(NC(=O)c3cc4cc(C(C)C)ccc4[nH]3)CC2)CC1` (stereo not given) had an Inhibition of 100%.

`CCc1c(C)nc2nc(Cc3cccc(F)c3)nn2c1N1CCN(c2ccccn2)CC1` yielded an Inhibition of 98%.

For the compound `COc1ccc(NC(=O)[C@H](CC(C)C)Nc2cc(C)nc(NCCc3cccs3)n2)cc1.O=C(O)C(F)(F)F`, the Inhibition turned out to be 68%.

`Cc1ccc(CN2CCN(Cc3cccc(NC(=O)c4cccs4)c3)CC2)cc1C.O=C(O)C(F)(F)F` returned an Inhibition of 68%.

`CC(C)NC(=O)c1cccc(-c2cccc(OCCN3CCSCC3c3ccccc3)c2)c1` (stereo not given): the Inhibition amounted to 45%.

`O=C(c1ccc([N+](=O)[O-])o1)N1CCC(c2cn(Cc3cccc(F)c3)c3ccccc23)CC1` displayed an Inhibition of 95%.

Compound `COc1cc(C(=O)N2CCC(CCN3CCC4(CC3)CN(S(C)(=O)=O)c3ccccc34)CC2Cc2ccc(Cl)c(Cl)c2)cc(OC)c1OC.Cl` (stereo not given) registered an Inhibition of 99%.

Consider `O=C(Nc1ccc(C(=O)N(Cc2ccc3c(c2)OCO3)C2CCCC2)cc1)c1cccs1`, for which the Inhibition was 95%.

With `Cc1cccc2nc(-c3ccc(-c4cccc(CN5CCCCC5)c4)s3)[nH]c12.O=C(O)C(F)(F)F`, the Inhibition stood at 92%.

Turning to `Cc1cc(C(=O)Nc2ccc3c(c2)CCN3C2CCN(Cc3cccc(F)c3F)C2)no1` (stereo not given), the Inhibition is listed as 94%.

Compound `COc1ccc(NC(=O)NC2CCN(CCCOc3cc(C)nc4ccccc34)CC2)cc1OC` returned an Inhibition of 9%.

Consider `O=C(NC1CCN(Cc2ccccc2)CC1)c1cc(-c2ccncc2)nc2ccc(Cl)cc12`, for which the Inhibition stood at 27%.

As to `CCc1cc(NC2CCN(C)CC2)nc(Nc2cccc(OC)c2)n1`, the Inhibition was found to be 37%.

Consider `Clc1ccccc1CCNCC1CCN(CC2CCCCC2)CC1.O=C(O)C(F)(F)F`, for which the Inhibition was 38%.

In the case of `CC(C)(C)c1ccc(C(=O)Nc2cccc(Nc3c(C(=O)NCc4cccc(C(F)(F)F)c4)cnc4c(O)cccc34)c2)cc1.O=C(O)C(F)(F)F`, the Inhibition stood at 79%.

`O=C(NC1CCN(CCCOc2ccnc3cc(Cl)ccc23)C1)c1ccc(Br)cc1` (stereo not given): the Inhibition is 87%.

In turn, `CC(C)N(Cc1cnc2nc(N)nc(N)c2n1)c1ccc(Cl)c(Cl)c1` gave an Inhibition of 98%.

The compound `O=C(Nc1cccc(CN2CCN(C(=O)c3cccc(F)c3)CC2)c1)c1cccs1.O=C(O)C(F)(F)F` registered an Inhibition of 95%.

For `CN(C)C(CNC(=O)c1cc(-c2ccncc2)c(-c2ccc(NC(=O)Nc3ccccc3)cc2)o1)c1ccccc1.O=C(O)C(F)(F)F` (stereo not given), the Inhibition turned out to be 96%.

`N=C(N)NC(=O)Nc1cc(Cl)c(Cl)c(Br)c1` registered an Inhibition of 99%.

For the compound `Cc1cc(O)c2c3c1C(=O)C=C1C3c3c(c(O)cc(O)c3C(=O)C1(C)C)C2=O` (stereo not given), the Inhibition turned out to be 46%.

Turning to `COc1ccc(-c2cc(C(=O)Nc3ccc(CCCN(C)Cc4ccc(OC)c(OC)c4)cc3)c3ccccc3n2)cc1`, the Inhibition was 47%.

The compound `COc1cc(C(=O)NCCCN2CCN(c3cc(Cl)ccc3OC)CC2)ccc1-c1nc2cc(Cl)c(Cl)cc2[nH]1` registered an Inhibition of 99%.

Consider `O=C(Nc1cccc(-c2cccc(-c3nc4cc(C(F)(F)F)ccc4[nH]3)c2)c1)c1cccnc1`, for which the Inhibition turned out to be 70%.

In the case of `COc1ccc2nccc([C@@H](O)CN3CCC(NCc4nc5cc(F)ccc5o4)CC3)c2c1.O=C(O)C(=O)O`, the Inhibition was found to be 12%.

In turn, `CCN1CCC(N(CCCCCCc2ccc(C(F)(F)F)cc2)C(=O)Cn2c(CCc3cccc(F)c3F)cc(=O)c3ccccc32)CC1.O=C(O)C(O)C(O)C(=O)O` came in with an Inhibition of 82%.

On to `O=C(Nc1ccccc1C(F)(F)F)Nc1nn(Cc2c(F)cccc2Cl)cc1Br`, for which the Inhibition came out at 86%.
